# Reference: PubChem BioAssay (NCI)
# This is part of a sample that, as a whole, favours compounds with a hit. Of some 83,000 tested, about 20% had one in any assay.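 Interpretation: 100, growth as untreated; towards 0, rising growth inhibition; 0, no net growth; 0 to -100, cell death. Compounds scoring below 10 were considered active.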 Unmarked numbers belong to inactive results. Active and inactive are the calls of the source.
# How the values were obtained:
# Assay in all cases: NCI-60 one-dose screen, 48 h (100 = growth as untreated, 0 = no growth, -100 = all killed)
# NCI-H23 lung = conditions: 10 µM unless noted
# NCI-H226 lung = conditions: 10 µM unless noted
# NCI-H322M lung = conditions: 10 µM unless noted
# NCI-H460 lung = conditions: 10 µM unless noted
# HOP-92 NSCLC = conditions: 10 µM
# NCI-H522 lung = conditions: 10 µM
# 786-0 renal = conditions: 10 µM unless noted
# COLO 205 colon = conditions: 10 µM unless noted
# DU-145 prostate = conditions: 10 µM unless noted
# K-562 leukemia = conditions: 10 µM unless noted
# MALME-3M melanoma = conditions: 10 µM unless noted
# MDA-MB-231 breast = conditions: 10 µM unless noted
# SF-268 CNS = conditions: 10 µM unless noted
# SF-295 CNS = conditions: 10 µM unless noted
# SF-539 CNS = conditions: 10 µM unless noted
# UACC-257 melanoma = conditions: 10 µM unless noted
# M14 melanoma = conditions: 10 µM unless noted
# A549/ATCC NSCLC = conditions: 10 µM unless noted
# RXF 393 renal = conditions: 10 µM unless noted
SMILES,growth (NCI-H23 lung),growth (NCI-H226 lung),growth (NCI-H322M lung),growth (NCI-H460 lung),growth (HOP-92 NSCLC),growth (NCI-H522 lung),growth (786-0 renal),growth (COLO 205 colon),growth (DU-145 prostate),growth (K-562 leukemia),growth (MALME-3M melanoma),growth (MDA-MB-231 breast),growth (SF-268 CNS),growth (SF-295 CNS),growth (SF-539 CNS),growth (UACC-257 melanoma),growth (M14 melanoma),growth (A549/ATCC NSCLC),growth (RXF 393 renal)
COc1cc2cc3cc4cc(OC)c(OC)cc4c(C)[n+]3cc2cc1OC (tested in a mixture with another compound),89%,80%,89.8%,89.1%,143%,56.4%,66.5%,111%,79.3%,58.1%,86.2%,94.5%,39.4%,70.7%,85%,51.1%,78.4%,,
CC[C@H](Nc1ncnc2nc[nH]c12)c1nc2cccc(NCc3ccc(C(=O)NO)nc3)c2c(=O)n1-c1ccccc1,41.1%,66.7%,77.7%,24.6%,23.2%,,59.1%,,67%,10.5%,62.3%,50.6%,35.9%,80.9%,10.9%,56.3%,68.5%,68.2%,27.8%
COc1ccc(C(=O)CN2C(=O)NC(c3ccccc3)(c3ccccc3)C2=O)cc1,103%,93.2%,110%,102%,71.5%,,109%,115%,116%,,108%,106%,101%,98.8%,92.9%,98.7%,103%,103%,105%
COc1ccc(C(O)(c2ccccc2)C(C(=O)O)c2ccccc2)cc1 (stereo not given),102%,106%,105%,116%,63%,98.5%,103%,111%,118%,101%,107%,103%,107%,118%,92.7%,127%,103%,,121%
CC(=O)Nc1ccc(CC#N)cc1Br,110%,96.4%,105%,101%,94%,,101%,109%,107%,111%,101%,112%,106%,105%,103%,103%,105%,103%,
CCCCCCCCc1ccc(OCCOCC[N+](C)(C)CC)cc1 (tested in a mixture with another compound),26.8%,56.5%,94%,39.9%,6.23% (active),,87.8%,-42.1% (active),64.5%,22.8%,-19.9% (active),22.2%,23%,97.2%,18.4%,12.9%,44.5%,69.5%,50.3%
O=C1N/C(=N\c2nnc(-c3ccc(O)cc3)s2)S/C1=C\c1ccccc1O,95.2%,99.6%,91.9%,102%,81.7%,,97.5%,114%,95.2%,103%,82.8%,99.4%,90.7%,94%,101%,102%,91.1%,103%,113%
O=C(N/N=C/c1ccccc1Cl)c1cccc2ccccc12,97.9%,99.7%,108%,98.9%,94.8%,,105%,114%,115%,93.7%,97.9%,105%,104%,99.7%,108%,111%,106%,97.5%,110%
O=C(N/N=C\c1ccc(-c2ccc(Br)cc2)o1)c1cc2oc(-c3cccc(C(F)(F)F)c3)cc2[nH]1,96.8%,106%,70.6%,91.5%,111%,122%,,107%,126%,90.2%,97.1%,111%,87.7%,,97.9%,-48.2% (active),,38.3%,
CCCOC(=O)c1c(C)n(C)c2scc[n+]12,29%,87.2%,51.2%,110%,30.1%,,62.9%,84.9%,77.8%,65%,92.5%,80.1%,89.3%,54.1%,81.1%,78.8%,,62.9%,67.8%
COc1ccc(Cn2cc3c(c2-c2ccc(OC)cc2)CCc2cnoc2-3)cc1,6.98% (active),9.5% (active),43.5%,0.836% (active),55.2%,,30.3%,-32.4% (active),10.5%,14.7%,,8.41% (active),30.5%,,-28% (active),65.2%,1.32% (active),22%,-1.78% (active)
CCCCCCCCCCCCCCCCCC1=NCCN1CS(=O)(=O)O,87.5%,87.5%,15.5%,-79.1% (active),38.5%,,74.5%,29.2%,33.7%,-10.9% (active),,-15.8% (active),-24.5% (active),74.6%,61.2%,91.8%,34.6%,-8.05% (active),69.9%
CCCCCCCCC/C(=N\NC(=O)c1ccncc1)c1ccc(O)c(O)c1O,21.8%,34.4%,36.1%,4.14% (active),46.6%,,11.1%,27.6%,27.8%,15.1%,35.4%,47.9%,17.6%,16.3%,7.62% (active),8.98% (active),8.78% (active),13.5%,19.2%
Nc1nc2c(c3cnccc13)C(c1ccc(Cl)c(Cl)c1)Cc1cnccc1-2 (stereo not given),-37.6% (active),-26% (active),-26.6% (active),-29.6% (active),-45% (active),,-65.8% (active),,-5.69% (active),4.04% (active),-67% (active),-35% (active),-10.9% (active),-29.9% (active),-45.1% (active),-12.8% (active),-44.2% (active),-24.7% (active),-74.2% (active)
CCOC(=O)C1C(=O)C(=O)N(C(C)C)C1C(=O)OCC (stereo not given),97.3%,100%,104%,106%,83%,118%,107%,118%,113%,108%,92.4%,103%,99.3%,98.2%,99.8%,86.7%,111%,,105%
CCCCCc1ccnc(CC(=O)c2ccc(OC)cc2)c1,93.8%,88.6%,104%,95.2%,69.5%,66.6%,98.9%,87.3%,105%,68.1%,90.3%,98%,98.7%,97.4%,97.2%,90.9%,99.2%,,106%
Cn1cnc2nc[nH]c2c1=S,98.7%,98.2%,101%,108%,75.2%,86.5%,101%,116%,112%,103%,98.8%,96.3%,107%,99.4%,110%,96.5%,105%,,110%
Cc1[nH]n(C(=S)Nc2nc3cc(Cl)c(F)cc3s2)c(=O)c1N=Nc1ccc(F)c(Cl)c1,97.4%,95.7%,119%,106%,71.2%,123%,,109%,154%,89.5%,139%,93.5%,90%,,108%,-34.2% (active),114%,40.1%,
